Laboratory results reported in the supplement of paper PMC5662767.

Tested on: Drosophila S2 cl14 SmoIP sensor cells
Experiment: normalized SmoIP GFP fluorescence (untreated unstimulated = 0%, untreated Hh-stimulated = 100%); higher = more Smo activation sensor fluorescence
Conditions: compound concentration: 2 uM, 24 h
[1] = stimulation: Hh conditioned medium (+Hh)
[2] = stimulation: mock conditioned medium (-Hh)
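Further: flow cytometry read-out as median GFP intensity of gated cells, compounds added 30 min before Hh-conditioned or mock medium, mock-treated cells serving as unstimulated baseline.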

Row | SMILES | normalized SmoIP GFP fluorescence [1] | normalized SmoIP GFP fluorescence [2]
1 | COc1cc2ncnc(Nc3ccc(O)c(Br)c3)c2cc1OC | 112% | -2.31%
2 | O=C(NCc1cccc(O)c1)Nc1nc(-c2ccncc2)cs1 | 107% | -2.93%
3 | N#CC[C@H](C1CCCC1)n1cc(-c2ncnc3[nH]ccc23)cn1 | 112% | 1.03%
4 | CCOc1cc2ncc(C#N)c(Nc3ccc(F)c(Cl)c3)c2cc1NC(=O)/C=C/CN(C)C [Pelitinib] | 197% | 9.86%
5 | Cc1cccc(-c2[nH]c(C(C)(C)C)nc2-c2ccc3c(c2)OCO3)n1 | 133% | -6.97%
6 | COC(=O)[C@]12CCC(C)(C)C[C@H]1[C@H]1C(=O)C=C3[C@@]4(C)C=C(C#N)C(=O)C(C)(C)[C@@H]4CC[C@@]3(C)[C@]1(C)CC2 [bardoxolone-methyl] | 102% | 0.986%
7 | O=C(N/N=C/c1ccc(O)c(O)c1)c1cc2ccccc2cc1O [dynasore] | 129% | 1.24%
8 | Cc1ccccc1C(=O)Nc1ccc(C(=O)N2CCCC(O)c3cc(Cl)ccc32)c(C)c1 (centres undefined) | 111% | -6.61%
9 | CN1CCN(C(=O)c2cc3cc(Cl)ccc3[nH]2)CC1 | 101% | -2.71%
10 | CN1CCN(C(c2ccccc2)c2ccccc2)CC1 [cyclizine-2hcl] | 104% | -5.15%
11 | Nc1ccc2ncnc(NCCc3ccc(Oc4ccccc4)cc3)c2c1 | 45.5% | 39.1%
12 | COc1ccccc1N1CCN(CCN2C(=O)CC3(CCCC3)CC2=O)CC1 | 102% | -17.9%
13 | COc1cc2ncnc(Nc3ccc(F)c(Cl)c3)c2cc1NC(=O)/C=C/CN1CCCCC1 | 163% | 12.5%
14 | CCN1CCN(Cc2ccc(-c3cc4c(N[C@H](C)c5ccccc5)ncnc4[nH]3)cc2)CC1 | 97% | 6.52%
15 | CN1C(C(=O)Nc2ccccn2)=C(O)c2sc(Cl)cc2S1(=O)=O [lornoxicam-xefo] | 129% | -4.89%
16 | COc1ccc(-n2nc(C(N)=O)c3c2C(=O)N(c2ccc(N4CCCCC4=O)cc2)CC3)cc1 | 102% | -1.56%
17 | C[C@@H](O[C@H]1OCCN(Cc2n[nH]c(=O)[nH]2)[C@H]1c1ccc(F)cc1)c1cc(C(F)(F)F)cc(C(F)(F)F)c1 [Aprepitant] | 115% | -5.98%
